Sm TGR inh: qHTS Assay for the Inhibitors of Schistosoma Mansoni Peroxiredoxins. purified TGR, DTNB reduction, TNB absorbance 405 nm. Potency, µM (titrated, usually from 114 µM), for inactives: at the highest dose activity change, negative = inhibition, most hits filed as inhibitors. 360,000 tested, 3% active. AID 485364, 2010; also: potency is read from the fitted curve at half-maximal effect; nearly all actives have a fitted effect of over 60% in size
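First, TGR (20 nM dispensed) and NADPH were mixed with compound. Second, a 15 min room-temperature incubation followed. Third, further NADPH and then DTNB were added to start the reaction. Finally, TNB absorbance was monitored kinetically.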
Tb PYK inh: qHTS of Trypanosoma Brucei Inhibitors. pyruvate kinase (Trypanosoma brucei), Q57TT1. TbPYK enzyme, Kinase-Glo Plus ATP luminescence, 45 min. Potency, µM (highest dose often 76.8 µM), for inactives: at the top dose activity, negative = inhibition, actives largely listed as inhibitors. 410,000 tested, 0.12% active. AID 624173, 2012; also: potency is read from the fitted curve at half-maximal effect; nearly all actives have a fitted effect of over 50% in size
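Activity of T. brucei pyruvate kinase was followed by Kinase-Glo Plus luminescence after the enzyme reacted 45 min at room temperature with 130 uM ADP (final) and substrate. Test compounds were added before ADP at multiple concentrations.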
RE007 growth inh: qHTS Assay for Inhibitors of the HIV-1 protein Vpr; S. pombe RE007 Vpr strain, BacTiter-Glo ATP luminescence, 24 h; Potency, µM (highest dose often 92.2 µM), inactives show top-dose activity change, negative = less growth, most hits filed as inhibitors; 360,000 tested, 0.21% active; active = well fitted falling curve with a large enough effect; inconclusive = small, poorly fitted or top-dose-only effect; inactive = no such curve, though single readings can be large or run the other way; also: potency is read from the fitted curve at half-maximal effect; nearly all actives have a fitted effect of over 50% in size
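Fission yeast RE007 carrying one integrated HIV-1 vpr copy, seeded at OD 0.01 in PMG+AL medium with 23 nL pinned compound. Grown 24 h at 30 degrees; viability read by BacTiter-Glo luminescence after 5 min.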
HCMV antiviral: qHTS Assay for inhibitors of the human cytomegalovirus (HCMV); HFF cells, HCMV-luciferase reporter, 72 h; active compounds read low; activity change, negative = inhibition, % at 57.5 µM; 410,000 tested, 4.5% active; AID 1259415, 2018; in the data active = activity change below about -60%; inconclusive = no clear call, values can overlap the other calls; inactive = above about -39%
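After 16 h attachment at 37C, HFF cells received test compound and HCMV-luciferase (1 PFU/cell); reporter luminescence read 72 h later, data normalized against buffer-only and known inhibitor Salinomycin.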
FMDV inh: High Throughput Screening for Foot and Mouth Disease Virus Antivirals. FMDV antiviral cell-based qHTS. Potency, µM (doses to about 57.9 µM), inactives show at the top dose activity change, negative = inhibition, most hits filed as inhibitors. 410,000 tested, 1.2% active. AID 1159524, 2015; calls by dose curve; tested in HEK293T cells; also: read-out not given here; potency is read from the fitted curve at half-maximal effect; nearly all actives have a fitted effect of over 45% in size
FBPA Giardia inh: qHTS Assay for Inhibitors of Fructose-1,6-bisphosphate Aldolase from Giardia Lamblia; Potency, µM (top dose mostly 59.6 µM), without a hit: top-dose activity, negative = inhibition, usual class: inhibitors; 290,000 tested, 0.71% active; A8B2U2; AID 2451, 2010; purified Giardia FBPA; also: potency is read from the fitted curve at half-maximal effect; nearly all actives have a fitted effect of over 55% in size
Target sequence (A8B2U2 whole entry, looked up): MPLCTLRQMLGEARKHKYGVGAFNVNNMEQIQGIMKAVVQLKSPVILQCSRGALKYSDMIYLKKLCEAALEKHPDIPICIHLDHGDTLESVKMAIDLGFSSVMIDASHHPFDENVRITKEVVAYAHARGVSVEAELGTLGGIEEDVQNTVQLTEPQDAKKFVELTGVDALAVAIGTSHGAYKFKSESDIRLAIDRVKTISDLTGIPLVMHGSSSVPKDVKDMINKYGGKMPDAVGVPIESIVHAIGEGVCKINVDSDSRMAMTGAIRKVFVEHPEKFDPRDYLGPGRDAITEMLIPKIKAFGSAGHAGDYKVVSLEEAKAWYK
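40 nM FBPA preincubated 10 min at RT with compound (up to 57.5 uM final), then substrate plus GAPDH/TPI/NAD/arsenate coupling and diaphorase/resazurin added. Fluorescence read after 20 min at RT, 525/598 nm.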
* hit, by the source's call; ? = inconclusive; . = no result shown; + = active, no number; ! = not confirmed by another sample; [ ] = remark or other dose. Only some compounds are listed: those with a hit (about 7.7% of all), similar ones and a draw of the others. Unless noted, calls follow the shape of the dose curve; as a rule, active = well fitted curve in the direction sought with a large enough effect; inconclusive = small, poorly fitted or top-dose-only effect, or another doubt; inactive = no such curve, though single readings can be large; an effect the other way counts as inactive or inconclusive. % is scaled to controls: 0 for no effect and ±100 for the full control effect.

SMILES	Sm TGR inh	Tb PYK inh	RE007 growth inh	HCMV antiviral	FMDV inh	FBPA Giardia inh
O=c1[nH]c(-c2ccccn2)nc2ccccc12	6%	2%	-78%	-106*	-15%	21%
COC(=O)c1ccc(NC(=O)Cn2ccn3nc(-c4ccc(OC)cc4)cc3c2=O)cc1	6%	2%	.	43	30%	.
CC(C)CN(CC(C)C)C1=N/C(=C\c2ccco2)C(=O)N1c1ccccc1	6.3µM*	2%	-5%	-5	-21%	-3%
CCN(CC)C(=O)Cn1nnc(-c2ccc(C)o2)n1	25µM*	-12%	16%	-10	-21%	-5%
O=C(NC1CCCCC1)C1CCC(=O)N(Cc2cccc(C(F)(F)F)c2)C1 (centres undefined)	6%	2%	2%	-61*	-19%	0%
CCOc1ccc(-n2c(CCC(=O)O)ccc2-c2ccc(Br)cc2)cc1	?	6%	.	1	-28%	.
COCC(=O)Nc1cc(C(=O)NC2C3CC4CC2CC(O)(C4)C3)cc2nc(-c3ccccc3)n(C)c12 (centres undefined)	.	.	.	.	-10%	.
CS(=O)(=O)N(CCC#N)Cc1ccc(/C=C2\C(=O)Nc3ccccc32)o1	-33%	-1%	36%	-40	-1%	-7%
COc1ccc(OC)c(-c2ccnc(-n3ncc(C(=O)NC(C)(C)CO)c3C3CC3)n2)c1	.	.	.	.	34%	.
O=C(CN1CCOCC1)Nc1cc(C(F)(F)F)ccc1Cl	-3%	1%	-11%	-66*	-22%	7%
COc1ccc(C(CCNCc2ccc(N(C)C)cc2)c2ccccc2)cc1 (centres undefined)	-17%	-7%	11%	6	-22%	8%
COc1cc2c(cc1OC)C1=C(C#N)COCN1CC2	20µM*	-8%	5%	?	-7%	?
Clc1ccc(Cn2ncc3c(N4CCN(c5ccccc5)CC4)ncnc32)cc1	.	7%	0%	-102*	13µM*	.
CC(=O)c1cccc(NC(=O)c2sc(-n3nc(C)c(Cc4ccc5c(c4)OCO5)c3C)nc2C)c1	5%	-4%	.	15	?	.
COC(=O)c1cc2oc3ccccc3c2n1CC(=O)Nc1ccc(OC)c(OC)c1	-2%	7%	.	-2	-26%	.
CC(=O)c1cc2c(cc1NC(=O)CCn1cccc1)OCO2	35µM*	-4%	-13%	1	-13%	-5%
O=C(O)CCCCCn1c(O)c(C=C2N=c3ccccc3=N2)sc1=S	-21%	-3%	12%	-80*	-6%	-1%
CC1(C)Cc2cccc(OCC(=O)Nc3ccccc3F)c2O1	-3%	-12%	-8%	-31	-7%	.
CCOC(=O)N1CCc2c(sc3c2c(=O)n(-c2ccccc2)c(=O)n3CC(=O)Nc2ccc(OC)cc2OC)C1	5%	1%	.	14	?	.
Cc1cc(F)ccc1N1CCC(N2CCN(C(C)C)C(CCO)C2)CC1 (centres undefined)	40µM*	7%	-17%	-12	-7%	0%
Nc1sc(-c2ccccc2)n[n+]1Cc1cccc2cccnc12	15%	-7%	-8%	-99*	-26%	0%
CCCCCSc1cc(OC)c(CCN)cc1OC	9%	4%	4%	-70*	0%	6%
COc1ccc2nc(NN=Cc3cccc(C)n3)cc(C)c2c1	.	.	.	-21	.	.
COCOc1cc(OC)ccc1C(=O)/C=C/c1cccc(C(F)(F)F)c1	.	.	.	.	.	-1%
CC1CC(C)CN(C(=O)/C=C/c2ccc([N+](=O)[O-])s2)C1 (centres undefined)	13µM*	0%	2%	-87*	?	-19%
SMILES	Sm TGR inh	Tb PYK inh	RE007 growth inh	HCMV antiviral	FMDV inh	FBPA Giardia inh
COCCN1Cc2cc(C(=O)OC)c3c(c2C1=O)c1cc(F)ccc1n3C(=O)c1ccccc1	.	.	.	3	.	.
CCN(C(=O)COC(=O)/C=C/c1ccco1)c1c(N)n(Cc2ccccc2)c(=O)[nH]c1=O	20µM*	1%	-2%	10	-22%	.
Cc1ccccc1C(=O)NC(C)c1nnc2n1CCN(Cc1ccnc3ccccc13)CC2 (centres undefined)	.	.	.	.	5%	.
CC(C)C[C@H](NC(=O)c1nc[nH]c1C(=O)NC(c1ccccc1)c1ccccc1)C(=O)OCc1ccccc1	14%	-3%	8%	18	0%	-11%
Cc1cc2n(n1)SC(Nc1cc(Cl)ccc1Cl)N2 (centres undefined)	16µM*	-9%	0%	-20	0%	?
CC(C)(C)OC(=O)NCC12C=CC(O1)C1C(=O)N(Cc3ccccc3)C(=O)C12 (centres undefined)	8.9µM*	-2%	45µM*	-25	?	3%
COc1cc(=O)n2c(c1C(=O)N(C)Cc1cscn1)CCN(Cc1ccc3c(c1)OCCO3)CC2	.	.	.	.	-12%	.
COc1ccc(-c2nccc3[nH]nc(-c4ccccc4)c23)cc1	.	.	.	-19	.	.
O=C(O[C@H]1CC[C@@]23CCCN2C(=O)CCC[C@H]3[C@H]1Cc1ccccc1)N1CCCC1	.	.	.	-16	.	.
CC1(C)CC(=O)C(C=Nc2ccccc2C(=O)O)=C(O)C1	7%	1%	11%	-4	.	-3%
O=C(CCNc1ccccc1)c1ccc2c(c1)OCO2	2.2µM*	3%	32µM*	126	24%	6%
CCCn1c(SCC(=O)NC(=O)NCc2ccccc2)n[nH]c1=O	.	-2%	-7%	-26	-4%	.
CCn1c(=O)[nH]c2cc(C(=O)N3CCN(c4ccccc4)CC3)ccc2c1=O	-6%	-7%	16%	113	12%	1%
CCC(C)NC(=O)CSc1nnc(-c2ccc(C)cc2)c(-c2ccc(C)cc2)n1 (centres undefined)	1%	1%	.	-3	-27%	.
COc1ccc(OC)c(C=C2CCc3ccccc3C2=O)c1	.	-8%	-5%	-96*	37%	.
COC(=O)c1cc2sccc2n1Cc1c(C)cc(C)cc1C	0%	-1%	.	15	-19%	.
CCc1nnc(NS(=O)(=O)c2ccc(NC(=O)c3ccccc3C)cc2)s1	1%	7%	10%	?	-6%	20%
CN(C)CCN(Cc1ccccc1)C(=O)c1[nH]c(C(F)(F)F)nc1-c1ccccc1	.	-11%	-8%	-2	35µM*	.
Cc1ccc(/C=C/C(=O)Nc2ccc(S(N)(=O)=O)cc2)o1	7.9µM*	?	-4%	25	-11%	-18%

Screens as filed in PubChem BioAssay.
